NLRP3 yeast inh – inhibitors of NALP3 inflammasome in yeast. Yeast reconstituted NLRP3/ASC/caspase-1, beta-gal luminescence, 24 h. inhibition, % at 10 µM. actives 0.39% (n = 330,000). AID 2825;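 active = inhibition of 50% or more; inactive = inhibition below 50%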;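 note: plate controls were induced DMSO wells for no effect and uninduced yeast grown without galactose for full effect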
Bfl-1 A1 inh – inhibitors of the anti-apoptotic protein A1, read as caspase activation; MEF A1-2A-BIM cells, Caspase-Glo 3/7 luminescence, 3 h; percent of clofoctol response, vehicle zero; AID 2462; actives 0.066% (n = 330,000); caspase activation, % (no concentration beside the values);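 active = over half of replicate activation scores above 10%, or exactly half above 10 with the replicate mean above 10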
NALP1 inh – inhibitors of NALP1 inflammasome in yeast; S. cerevisiae NALP1/ASC/caspase-1 growth, X-gal OD620, 72 h; inhibition, % at 10 µM; actives 0.61% (n = 280,000); AID 2071; in the data active = inhibition mostly above about 24%, no sharp cut-off; inactive = mostly below about 32%
CHT PAM – human CHT allosteric activation; Q9GZV3; CHT-expressing cells, membrane potential dye, choline EC20; hits give high values; LV-AA mutant CHT in HEK293 cells; B-score at 10 µM; actives 0.49% (n = 310,000);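 active = initial fluorescence not abnormally high and integrated response B-score, plate-corrected, over 3 SD above library mean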
Target sequence (Q9GZV3 whole entry, looked up): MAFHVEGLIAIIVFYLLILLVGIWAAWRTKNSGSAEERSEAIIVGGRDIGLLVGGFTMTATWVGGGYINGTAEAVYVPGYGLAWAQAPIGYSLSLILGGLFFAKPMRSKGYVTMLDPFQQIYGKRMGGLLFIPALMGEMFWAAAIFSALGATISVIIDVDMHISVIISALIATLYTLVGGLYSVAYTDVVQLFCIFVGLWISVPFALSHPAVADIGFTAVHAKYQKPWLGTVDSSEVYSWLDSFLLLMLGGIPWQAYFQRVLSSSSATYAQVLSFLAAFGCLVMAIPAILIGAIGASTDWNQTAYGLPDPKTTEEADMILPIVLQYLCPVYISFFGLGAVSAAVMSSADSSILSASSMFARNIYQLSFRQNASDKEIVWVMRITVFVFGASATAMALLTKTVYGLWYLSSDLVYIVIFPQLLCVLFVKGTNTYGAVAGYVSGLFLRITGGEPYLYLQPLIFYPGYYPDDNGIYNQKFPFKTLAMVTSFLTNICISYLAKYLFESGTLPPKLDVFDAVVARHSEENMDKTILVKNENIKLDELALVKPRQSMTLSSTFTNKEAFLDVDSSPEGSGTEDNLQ
Mot1-301 SUMO – SUMOylation pathway inhibition by Mot1-301 growth rescue; S. cerevisiae Mot1-301 growth rescue, ATP luminescence, 38.5C; percent above DMSO median, 100 means doubled; growth rescue, % at 18.8 µM; actives 1% (n = 320,000); AID 2716;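 active = every valid replicate shows activation above 250% relative to neutral control wells; inactive = the rest, any valid replicate at or below 250%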;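 note: OY570 slx delta 5 strain wells were the positive control but not used for scaling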
CHT block – inhibitors of human choline transporter CHT. Q9GZV3. CHT-expressing cells, membrane potential dye, choline response; hits give low values. B-score at 10 µM. actives 0.86% (n = 310,000);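 active = B-score over 3 SD under the library average, and starting fluorescence ratio not unusually high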;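 note: choline stimulus applied at its EC90 after an EC20 pre-addition; B-score computed on integrated fluorescence ratio after choline addition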
An asterisk follows results filed as active; i = inactive; ? = inconclusive; · = not tested or not shown. A selection: hits, their analogues and other compounds. The true share with any hit is near 3%.

SMILES	NLRP3 yeast inh	Bfl-1 A1 inh	NALP1 inh	CHT PAM	Mot1-301 SUMO	CHT block
Cc1cc(OC(=O)C(C)(C)C)c([N+](=O)[O-])c(=O)[nH]1	16.5	0.6	33.9*	i	15.3	i
Cn1ccnc1SCC(=O)Nc1nc2c(F)c(F)c(F)cc2s1	9.2	-0.3	36.3*	i	-10.6	i
COC(=O)C1=C(C)N(Cc2ccccc2)C(=NCc2cccc(C(F)(F)F)c2)N[C@H]1c1cccc(F)c1	14.3	-0.7	14.0	i	-65.9	i
CCN1CCN(c2cc(C)c3cc(NC(=S)N4CCN(c5ccccc5)CC4)ccc3n2)CC1	22.0	0.6	-0.8	i	127.5	i
COc1ccc(-c2oc(=O)c3cc(OC)c(OC)cc3c2/C=C/c2cccc([N+](=O)[O-])c2)cc1	6.3	?	·	·	14.1	·
S=c1[nH]nc(-c2cc(-c3ccccc3)n[nH]2)n1/N=C/C(Br)=C/c1ccccc1	31.5	0.4	-6.4	i	538.9*	i
CCOC(=O)c1cnc2c(N=Nc3cccc(Cl)c3)c(N)nn2c1N	·	·	83.5*	·	·	·
Cc1ccc2nc3c(c(Nc4ccccc4)c2c1)CCC3	23.0	0.5	41.2*	i	-14.2	i
O=C(COc1ccc(/C=N/NC(=O)c2cc3ccccc3o2)cc1Cl)Nc1ccccc1	14.3	64.4*	29.6	i	-24.3	i
COc1cccc(C2=NC(C)(C)NC(c3ccccc3O)C2)c1 (centres undefined)	21.6	-0.9	16.3*	i	0.3	i
CC(C)[C@H](NC(=O)C1CCC(CNC(=O)[C@@H]2CCCN2C(=O)OC(C)(C)C)CC1)C(=O)O (some centres undefined)	3.6	·	2.6	·	·	·
S=c1[nH]nc(-c2cc(-c3ccccc3)n[nH]2)n1/N=C/c1ccccc1	15.6	-0.7	·	i	164.4	i
CC1(C)Cc2ccccc2C2=C(C(=O)N3CCCCCC3)C(=O)C(=O)N21	22.3	0.0	16.9	i	307.1*	i
COc1ccccc1CCCNC(=O)C1CCC(=O)N(Cc2ccccc2F)C1 (centres undefined)	13.3	8.6*	24.4	i	-8.1	i
Cc1cc(C)c2c(n1)nn1c(NCCCN(C)C)cc(C)nc21	16.8	0.3	18.3	8.06*	0.5	i
COc1ccccc1C(=O)C1CCCN(C(=O)c2ccccc2C(C)=O)C1 (centres undefined)	6.9	·	27.4*	·	·	·
Cc1c(C=O)c2ccccn2c1C(=O)c1ccc(Cl)c([N+](=O)[O-])c1	18.8	-0.4	-8.8	i	859.7	i
COCC(C)n1c(SCC(=O)Nc2oc(C)c3c(C)n[nH]c(=O)c23)nc2ccccc2c1=O (centres undefined)	9.5	1.2	6.6	i	422.9	i
O=C(C#Cc1ccccc1)Nc1ccc(F)cc1	7.3	0.0	4.8	i	-7.5	i
CCCCN(C(=O)c1cc(CC)c(C)s1)c1c(N)n(CCC)c(=O)[nH]c1=O	23.3	-0.9	·	i	-3.5	i
Cc1ccc(-n2nc(C(=O)NCc3ccc(C)o3)c3c4ccccc4n(C)c3c2=O)cc1	10.6	1.1	38.5*	i	212.7	i
Cc1c(N)c(=O)n(-c2ccccc2)n1C	4.5	-0.2	·	i	64.6	i
CC(C(=O)N1c2ccc(F)cc2CCC1C)N1C(=O)c2ccccc2C1=O (centres undefined)	-0.4	-0.2	29.0	i	262.2*	i
S=C(c1ccc(-c2cccc(Cl)c2)o1)N1CCCCC1	5.0	-0.2	38.1*	i	19.9	i
Cc1ccnc(NC(=O)CCNC(=O)c2ccccc2Cl)c1	9.8	0.2	4.8	i	117.5	i
Cc1cc(C)c(S(C)(=O)=O)c(Oc2ccc(C(C)(C)C)cc2)n1	16.3	-0.6	30.5*	i	2.2	i
Cc1ccc(N(C(C)C(=O)O)S(=O)(=O)c2c(C)[nH]c(=O)[nH]c2=O)cc1 (centres undefined)	6.4	-0.2	41.7*	i	1.9	i
CCCN(C(=O)COC(=O)CNC(=O)c1ccc2ccccc2c1)c1c(N)n(Cc2ccccc2)c(=O)[nH]c1=O	-0.2	0.7	·	i	-2.8	i
CCOc1ccc(C(=O)Cn2cnc3ccccc3c2=O)cc1	46.2	-1.6	7.4	i	-1.2	i
CCn1cc(C2=NOC(C(=O)Nc3cc(OC)c(Cl)cc3OC)C2)c(C)n1 (centres undefined)	15.5	0.5	32.9*	i	-3.1	i
